Out of some 52,000 compounds screened, about 1,700 (3.3%) were called active. Rule as the data show it: active = survival mostly below about 52% (no sharp cut-off); inactive = mostly above about 56%. What follows is part of a selection rich in actives, with near analogues and random picks from the rest.
Each compound was assayed on Wild type (assay: growth inhibition of S. aureus wild type versus tarO mutant, primary screen, teichoic acid synthesis inhibitors, RN4220, OD600 (AID 463173)). Conditions: S. aureus RN4220 wild type/DeltatarO growth, OD600, 18 h, active compounds read low, screened at 18.75 µg/mL (by protocol).

Q: How did the survival turn out when `COc1ccc2c(c1)c1c(c(=O)n(CCc3ccccc3)c(=O)n1Cc1cccc(F)c1)n2C` was run?
A: 63% (inactive)

Q: Which survival does the source give for `CN(C)c1ccc(C(CNS(=O)(=O)c2ccc(F)cc2)N2CCCC2)cc1` (stereo unspecified) here?
A: 124% (inactive)

Q: `Cc1ccc(-c2cc(C(=O)O)n(Cc3ccccc3)n2)cc1` was tested. Which survival did it give?
A: 63% (inactive)

Q: With `Cc1ccc(OCc2nc3ccccc3n2CC(C)C)cc1` as the compound, how does the survival read?
A: -1% (active)

Q: `Cc1cccc(NC(=O)c2c(C)oc3ncn(CC(C)C)c(=O)c23)n1` was tested. Which survival did it give?
A: 71% (inactive)

Q: Which survival does the source give for `COCCNc1ccc2cc(S(=O)(=O)N3CCCCC3)ccc2n1` here?
A: 56% (inactive)

Q: For `CCCCc1ccc(NC(=O)CSc2nc3ccccc3nc2N2CCCCC2)cc1`, which survival is on record?
A: 41% (inactive)

Q: How did the survival turn out when `COc1ccccc1N1CCN(C(=O)Cc2c(C(=O)O)c(C)cn2C)CC1` was run?
A: -6% (active)

Q: Which survival does the source give for `Cc1nn(-c2ccccc2)c2sc(C(=O)Nc3cccc(Cl)c3)cc12` here?
A: 5% (active)

Q: With `COC(=O)c1c(NC(=O)/C(C#N)=C/c2ccccc2)sc2c1C(C(=O)OC)CC2` (stereo unspecified) as the compound, how does the survival read?
A: 82% (inactive)

Q: `CCOC(=O)CSc1nc2ccc(NC(=O)c3ccc(Cl)cc3)cc2s1` was tested. Which survival did it give?
A: 90% (inactive)

Q: With `Cc1c(C(C)(C)C)sc(=N)n1C` as the compound, how does the survival read?
A: 86% (inactive)

Q: With `Cn1c(-c2ccccc2)cnc1NCc1ccccc1O` as the compound, how does the survival read?
A: 60% (inactive)

Q: Which survival does the source give for `CCOc1ccc(-c2nc(SCC(=O)Nc3cc(F)ccc3F)n3[nH]c(=O)cc3n2)cc1` here?
A: 77% (inactive)

Q: `CCOC(=O)C1=C(CN2CCN(c3ccccc3)CC2)NC(=O)NC1c1ccc(C)cc1` (stereo unspecified) was tested. Which survival did it give?
A: 127% (inactive)

Q: With `CC(C)c1ccc(OCC(=O)Nc2cc(-c3nc4ncccc4o3)ccc2Cl)cc1` as the compound, how does the survival read?
A: 128% (inactive)

Q: `Cc1ccc(C)c(N2CCN(CCCNC(=O)Nc3ccc(Cl)cc3)CC2)c1` was tested. Which survival did it give?
A: -6% (active)

Q: Which survival does the source give for `Cn1cc(S(=O)(=O)N2CCCCC2)cc1C(=O)NCc1ccc(Cl)cc1` here?
A: 88% (inactive)

Q: How did the survival turn out when `O=C(CSCc1cc(=O)c2ccccc2[nH]1)Nc1cccc(C(F)(F)F)c1` was run?
A: 124% (inactive)

Q: How did the survival turn out when `O=C(NCC1(c2ccccc2)CCCC1)C(=O)Nc1cccc(Br)c1` was run?
A: 96% (inactive)

Q: With `Cc1ccc(CNC(=O)c2ccc(Cn3c(SCc4ccc(F)cc4)nc4cccnc43)cc2)o1` as the compound, how does the survival read?
A: 84% (inactive)

Q: How did the survival turn out when `COc1ccc(CNC(=O)C(C(C)C)N2Cc3ccccc3C2=O)cc1` (stereo unspecified) was run?
A: -6% (active)

Q: For `O=C(Nc1cccc(C(=O)N2CCN(c3ccccc3F)CC2)c1)c1nsc2ccccc12`, which survival is on record?
A: 67% (inactive)

Q: With `CCCCn1c(SCC(=O)NCc2ccc(C)cc2)nc2c(sc3ccccc32)c1=O` as the compound, how does the survival read?
A: 69% (inactive)

Q: With `COc1ccc(C2CC(=O)N(Cc3ccc(F)cc3)c3ccccc3S2)cc1` (stereo unspecified) as the compound, how does the survival read?
A: 30% (inactive)

Q: With `CCOC(=O)c1ccc(N2C(=O)c3[nH]nc(-c4ccc(OC)cc4)c3C2c2ccc(C)cc2)cc1` (stereo unspecified) as the compound, how does the survival read?
A: 89% (inactive)

Q: How did the survival turn out when `Cc1ccc(S(=O)(=O)C2(C(=O)Nc3ccc(C(C)C)cc3)CC2)cc1` was run?
A: 64% (inactive)

Q: How did the survival turn out when `Cc1ccc(Nc2ncccc2C(=O)NC2CCCCC2)cc1` was run?
A: 110% (inactive)

Q: `CCCCOc1ccc(C(=O)N(Cc2nc(-c3ccc(Cl)cc3)no2)C(C)C)cc1` was tested. Which survival did it give?
A: 85% (inactive)

Q: How did the survival turn out when `Cc1cccc(CNS(=O)(=O)c2ccc3[nH]c(=O)ccc3c2)c1` was run?
A: 124% (inactive)

Q: Which survival does the source give for `Cc1ccc(S(=O)(=O)NCC(Nc2cccc(Cl)c2)c2ccccc2)cc1` (stereo unspecified) here?
A: 68% (inactive)

Q: For `COc1cccc(-c2ccc3c(N)c(C(=O)c4ccc(Br)cc4)sc3n2)c1`, which survival is on record?
A: 38% (inactive)

Q: With `O=c1sc2ccccc2n1CCc1ccccc1` as the compound, how does the survival read?
A: 108% (inactive)

Q: Which survival does the source give for `CCOc1ccc(CCNC(=O)c2cnc3c(-c4ccc(F)cc4)c(C)nn3c2C)cc1` here?
A: 85% (inactive)

Q: `COc1nnc(-c2ccc(N3CCCCC3)c(NC(=O)c3ccccc3Cl)c2)c2ccccc12` was tested. Which survival did it give?
A: -7% (active)

Q: Which survival does the source give for `O=C(CNS(=O)(=O)c1ccc(Cl)cc1)NC1CCCC1` here?
A: 103% (inactive)

Q: Which survival does the source give for `Cc1ccc(OCCCCn2nnc3sc4c(c3c2=O)CCC(C)C4)cc1` (stereo unspecified) here?
A: 94% (inactive)

Q: `CCCOc1ccc(CC2C(=O)Nc3ccc(Br)cc32)cc1` (stereo unspecified) was tested. Which survival did it give?
A: -7% (active)

Q: With `Cc1ccc(OC(=O)c2cc(-c3ccc4c(c3)OCCO4)on2)cc1C` as the compound, how does the survival read?
A: -7% (active)

Q: `Cc1ccc(S(=O)(=O)NCC2CCC(C(=O)NCc3ccc(F)cc3)CC2)cc1` (stereo unspecified) was tested. Which survival did it give?
A: 75% (inactive)

Q: For `Cc1ncc(CO)c2c1Oc1nc(-c3ccc(Cl)cc3)nc(SCC(=O)N3CCCCC3)c1C2`, which survival is on record?
A: 79% (inactive)

Q: How did the survival turn out when `COC(=O)c1ccc(Cn2c(=O)cc(C)c3c(C)nn(C)c32)cc1` was run?
A: 53% (inactive)

Q: How did the survival turn out when `Cc1nnc(SCc2nc(-c3ccc(Cl)cc3)no2)n1-c1ccc(F)cc1` was run?
A: 100% (inactive)

Q: For `Cc1ccccc1Nc1c(-c2ccc(Br)o2)nc2ccc(Cl)cn12`, which survival is on record?
A: 10% (active)

Q: `COc1cc2c(cc1OC)C(COc1cc(C)cc(C)c1)N(C(=O)c1ccc(S(=O)(=O)N3CCCC3)cc1)CC2` (stereo unspecified) was tested. Which survival did it give?
A: 45% (inactive)

Q: For `CCCCOC(=O)c1cccc(NC(=O)/C=C/c2ccccc2Cl)c1`, which survival is on record?
A: 7% (active)

Q: How did the survival turn out when `Cc1ccc(C)c(NC(=O)CCc2nc(-c3ccc(C(C)(C)C)cc3)no2)c1` was run?
A: 109% (inactive)

Q: With `c1ccc(N2CCN(Cc3nnc(-c4ccc5c(c4)OCO5)o3)CC2)cc1` as the compound, how does the survival read?
A: 81% (inactive)

Q: `COc1cccc(-n2c(=O)c3c(C)c(C(=O)N(C)C)sc3n(Cc3cccc(C)c3)c2=O)c1` was tested. Which survival did it give?
A: 10% (active)

Q: `N#C/C(=C\c1ccc(F)cc1)c1nc(-c2ccc(-c3ccccc3)cc2)cs1` was tested. Which survival did it give?
A: 74% (inactive)

Q: Which survival does the source give for `CC(C)(C)C(=O)Nc1ccc2nc(SCCOc3ccccc3Cl)sc2c1` here?
A: 99% (inactive)

Q: With `Cc1cccc(-c2nc(CCNC(=O)c3ccc(Br)o3)cs2)c1` as the compound, how does the survival read?
A: 69% (inactive)

Q: How did the survival turn out when `CC(C)(CO)NC(=O)c1cc(-c2ccc(Cl)cc2Cl)on1` was run?
A: 123% (inactive)

Q: Which survival does the source give for `CCSc1nc2ccccc2c(OCc2ccc(Cl)cc2)c1C(=O)OC` here?
A: 88% (inactive)

Q: `Cc1ccc(C)c(N2CCN(C(=O)Cn3ncc4c(=O)oc5ccccc5c43)CC2)c1` was tested. Which survival did it give?
A: 71% (inactive)

Q: `CCC(C(=O)NCc1ccccc1Cl)n1c(=O)c2cccn2c2ccccc21` (stereo unspecified) was tested. Which survival did it give?
A: 76% (inactive)

Q: `COc1ccc2cc(C(=O)NCc3ccc4c(c3)CCN4C(=O)c3ccc(F)cc3)[nH]c2c1` was tested. Which survival did it give?
A: 68% (inactive)

Q: How did the survival turn out when `CCc1ccc(NC(=O)C2CCN(c3nc(-c4ccc(OC)cc4)no3)CC2)cc1` was run?
A: 66% (inactive)

Q: `Cc1cccc(OCCCCn2c(C3CC(=O)N(c4ccccc4Cl)C3)nc3ccccc32)c1` (stereo unspecified) was tested. Which survival did it give?
A: 17% (active)

Q: How did the survival turn out when `CCOC(=O)c1ccccc1NS(=O)(=O)c1c(-c2ccc(C)cc2)csc1C(=O)OC` was run?
A: 134% (inactive)

Q: With `Cc1cc(C)n(CCc2nc3c4ccccc4nc(N4CCN(c5cccc(C)c5C)CC4)n3n2)n1` as the compound, how does the survival read?
A: 74% (inactive)
